Data on 88 compounds can be found in PubChem BioAssay AID1117264 (The Scripps Research Institute Molecular Screening Center, 2014).

The structures appear in SMILES notation. In all, about 89,000 compounds went through this assay and about 440 (0.49%) were called active. The full list was thinned out, with actives kept by preference. Values without a mark were called inactive.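 The calls were made as follows: active = inhibition above the mean inhibition across all screened compounds plus 3 SD (cut at about 11% in these data); inactive = the rest.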

The experiment deals with RNA-editing ligase 1, mitochondrial (Trypanosoma brucei brucei) (UniProt P86926). The experiment can be described thus: T. brucei editing ligase REL1 blockade – biochemical, FRET fluorescence, primary screen (AID 1117264).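 Also: 0% = plate median of test wells and 100% = NSC42067 control.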 The following applies: TbREL1 RNA ligation, at 9.66 µM, active compounds read high.
Sequence of RNA-editing ligase 1, mitochondrial (Trypanosoma brucei brucei) (P86926 whole entry, looked up): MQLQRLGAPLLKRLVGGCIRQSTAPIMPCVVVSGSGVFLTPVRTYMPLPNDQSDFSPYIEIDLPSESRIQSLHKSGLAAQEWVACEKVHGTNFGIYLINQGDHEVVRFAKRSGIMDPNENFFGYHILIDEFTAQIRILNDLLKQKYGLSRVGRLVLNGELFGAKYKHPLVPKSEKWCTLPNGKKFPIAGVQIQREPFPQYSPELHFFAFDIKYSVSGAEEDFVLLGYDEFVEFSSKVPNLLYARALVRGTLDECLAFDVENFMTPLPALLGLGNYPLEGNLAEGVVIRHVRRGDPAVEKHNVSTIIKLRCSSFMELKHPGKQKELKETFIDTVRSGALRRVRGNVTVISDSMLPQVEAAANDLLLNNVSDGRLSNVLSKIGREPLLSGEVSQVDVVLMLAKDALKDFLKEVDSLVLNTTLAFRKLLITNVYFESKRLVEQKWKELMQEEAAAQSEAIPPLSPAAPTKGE
As for `CC(Oc1ccccc1)C(=O)Nc1c2c(nn1-c1ccccc1)CS(=O)C2` (stereo not drawn), the inhibition was 0.74%.

Turning to `COC(=O)C1CN(CCc2ccccc2)CCS(=O)(=O)N1Cc1cccc(Cl)c1` (stereo not drawn), the inhibition is 1.04%.

For `O=C(Nc1ccc2nccnc2c1)c1ccco1`, the inhibition is -2.66%.

`Cc1cc(C)c(OCC(=O)N(Cc2cccs2)C2CCS(=O)(=O)C2)c(C)c1` (stereo not drawn): the inhibition is 2.35%.

In the case of `COC(=O)c1cc(S(=O)(=O)N2CCN(C(=O)C3CCCO3)CC2)cn1C` (stereo not drawn), the inhibition is 0.88%.

As to `O=C(Nc1cccc(F)c1)NC1CCCCCCC1`, the inhibition is 12% (active).

`Cc1c(C(=O)OCC(=O)N2CCCC2=O)oc2ccccc12`: the inhibition is -0.28%.

For `O=C(CSc1nccn1-c1cccc(F)c1)NC1CCCC1`, the inhibition is -3.03%.

In the case of `COC(=O)c1c(C)c(C)nc(N)c1C#N`, the inhibition was -2.53%.

For the compound `Cn1c(=O)c2c(nc(NCc3ccccc3)n2CC(N)=O)n(C)c1=O`, the inhibition is -2.6%.

With `Nn1c(SCC(=O)NC2CCCc3ccccc32)nnc1C1CC1` (stereo not drawn), the inhibition was 0.24%.

For `COCc1c(N)c(C)nc(Cl)c1C#N`, the inhibition was 11.8% (active).

As for `Cc1ccc(S(=O)(=O)N(C)C)cc1NC(=O)COC(=O)c1c(C)noc1C`, the inhibition was -2.07%.

For `Nc1c(Cl)cc(-c2csc(N3CCCC3c3nc4cc(Cl)c(Cl)cc4n3CCOCCO)n2)cc1Cl` (stereo not drawn), the inhibition is -4.69%.

As to `O=C(OCC(=O)N1CCCC1)c1ccc(Cl)nc1`, the inhibition is 4.11%.

As to `O=C(NNC1CC(=O)N(c2cccc(Cl)c2)C1=O)c1cccnc1` (stereo not drawn), the inhibition is 0.41%.

For `O=C(CSc1nc2sc3c(c2c(=O)n1-c1ccccc1)CCCC3)NN=Cc1ccc(OCc2ccccc2)cc1`, the inhibition was 0.03%.

As to `CC1(C)CC(N2CCN(C(c3ccccc3)c3ccccc3)CC2)=CC(=[N+]2CCCCC2)C1`, the inhibition was 20.5% (active).

Take `Cc1ccc2c(CN3CCN(S(=O)(=O)c4ccccc4C(F)(F)F)CC3)cc(=O)oc2c1`: the inhibition is 6.44%.

Regarding `Nc1nc(Nc2ccccc2)nc(NCCO)c1[N+](=O)[O-]`, the inhibition was 7.49%.

Turning to `Cc1ccc(C(=O)NCC(=O)NCc2cc(=O)n(C)c(=O)n2C)cc1`, the inhibition is 1.66%.

Turning to `C[C@H](NC(=O)c1[nH]cnc1C(=O)Nc1nccs1)c1ccccc1`, the inhibition was 2.49%.

Regarding `CCOc1cc2[nH]c(=O)n(Cc3ccc(C(=O)NCCCN4CCCC4=O)cc3)c(=O)c2cc1OCC`, the inhibition is -3.44%.

Turning to `CC(C)C[C@H]1CN=C(Nc2ccccc2)N1CC1CCCCC1`, the inhibition is 4.52%.

In the case of `COc1ccc(NC(=O)CN(C)C(=O)CNC(=O)C2CCCCC2)cc1`, the inhibition was -1.04%.

Turning to `O=C(CN1CCN(c2ccccn2)CC1)NCc1cccs1`, the inhibition is -2.97%.

Take `Cc1c(CCC(=O)N[C@@H](CC(C)C)C(=O)O)c(=O)oc2c(C)c3oc4c(c3cc12)CCCC4`: the inhibition was 0.56%.

Turning to `CC1CCN(S(=O)(=O)c2ccc3[nH]c(=O)ccc3c2)CC1`, the inhibition is 2.13%.

With `CC1CCCCC12NC(=O)N(CC(=O)N1CCN(c3ccccc3)CC1)C2=O` (stereo not drawn), the inhibition is -1.93%.

For `Cc1nnsc1C(=O)Nc1cccc(Cl)c1C`, the inhibition is 11.4% (active).

Regarding `CCCC[C@@H]1CN=C(N)N1CCCC`, the inhibition was 8.04%.

For `CCOc1ccc(C(=O)CCC(=O)Nc2ccncc2)cc1`, the inhibition was -0.23%.

Consider `Cc1cc(C)cc(NC(=O)NC2CCCCCCC2)c1`, for which the inhibition is 4.83%.

On to `COc1ccc(CCNC(=O)CSc2nc3[nH]ncc3c(=O)n2-c2cccc(C(F)(F)F)c2)cc1OC`, for which the inhibition was -1.55%.

As to `O=C(NCC(c1ccco1)N1CCc2ccccc21)c1cccc(F)c1` (stereo not drawn), the inhibition is -8.09%.

On to `COc1cc(NS(=O)(=O)c2ccc(NC(C)=O)cc2)cc(OC)c1`, for which the inhibition was 0.52%.

Take `CCOc1ccc(NC(=O)CN(C)CC(=O)NC(C)c2ccccc2)cc1OCC` (stereo not drawn): the inhibition was 2.99%.

`COC(=O)[C@@]12CCCCC=C1N(CCc1ccc(Cl)cc1)C(=O)[C@H]2CC(=O)NCc1ccc(OC)c(OC)c1`: the inhibition was -3.3%.

With `COc1cc(/C=C/C(=O)OCC(=O)NC2CC2)cc(OC)c1OC`, the inhibition is 8.18%.

As to `CCc1ccc(CN2C(=O)c3ccccc3C2C(=O)NCC2CCCO2)cc1` (stereo not drawn), the inhibition is -0.89%.

As for `CCOC(=O)C1CCN(CC(=O)Nc2ccc(OC)c(S(=O)(=O)N3CCCCC3)c2)CC1`, the inhibition is 2.37%.

Regarding `COC(=O)C1=C(C)N(Cc2ccc(F)cc2)C(=S)NC1c1cccc(Cl)c1` (stereo not drawn), the inhibition is -6.48%.

In the case of `Cc1ccc(NC(=O)CN(C)C(=O)COC(=O)C(C)(C)Oc2ccc(Cl)cc2)cc1`, the inhibition was 1.09%.

On to `Cc1ccc(Nc2nc(N)nc(CN3CCN(Cc4ccccc4)CC3)n2)cc1Cl`, for which the inhibition was -4.51%.

As to `O=C(C1CCCN1S(=O)(=O)c1ccccc1)N1CCc2ccccc2C1` (stereo not drawn), the inhibition is 3.88%.

Turning to `C=CCn1c(=S)[nH]c2scc(-c3ccco3)c2c1=O`, the inhibition is 20.5% (active).

On to `CCC(C(=O)OC)n1cnc2scc(-c3ccc(C)cc3)c2c1=O` (stereo not drawn), for which the inhibition was 2.37%.

`CN1CCN(/N=C2/C(=O)Nc3ccc([N+](=O)[O-])cc32)CC1`: the inhibition is 11.2% (active).

`O=C(O)COCC(=O)NCc1csc2ccc(Cl)cc12`: the inhibition was 2.32%.

Take `COC(=O)C1=C(C)N(Cc2ccccc2)C(=NCCCOC(C)C)N[C@H]1c1ccccc1`: the inhibition is 8.47%.

Turning to `Cc1c(S(=O)(=O)NC(C)c2ccccc2)c(=O)n(C)c(=O)n1C` (stereo not drawn), the inhibition is 0.77%.

As to `Cc1ccc(-n2c(SCC(=O)Nc3cccc4ccccc34)nnc2-c2ccccn2)cc1`, the inhibition was 2.33%.

For the compound `Nc1ncnc2c1ncn2[C@@H]1O[C@H](C(=O)N[C@@H](CCc2ccccc2)C(=O)NCC(=O)N2CCOCC2)[C@@H](O)[C@H]1O`, the inhibition is -1.68%.

For `CC(=O)Nc1ccc(NC(=O)CSC2=NS(=O)(=O)c3ccccc3N2)cc1`, the inhibition was 2.64%.

For the compound `CN(C)/C(=N\OC(=O)c1ccccc1)c1nonc1N`, the inhibition was 0.81%.

With `O=C(N/N=C/c1cccc([N+](=O)[O-])c1)c1ccncc1`, the inhibition was 7.99%.

Turning to `C=CCNC(=S)NNC(=O)c1cc(Cl)ccc1OC`, the inhibition was -1.18%.

In the case of `COc1ccc(C(C(=O)Nc2c(C)cccc2C)N2CCN(c3ccc(C)cc3)CC2)cc1` (stereo not drawn), the inhibition is 23.2% (active).

In the case of `Nc1ccc2nc3c(=O)[nH]c(=S)[nH]c3nc2c1`, the inhibition is 50.5% (active).

As for `O=C(NC1CCCCC1)C1CCCN(S(=O)(=O)c2ccc(Br)s2)C1` (stereo not drawn), the inhibition is 1.07%.

As to `O=C1NC[C@H](Cc2ccc(O)cc2)N(C[C@H]2CCCN2C[C@H](Cc2ccccc2)N2C[C@H](Cc3ccccc3)N(CCc3ccccc3)C(=O)C2=O)C1=O`, the inhibition was -1.45%.

As for `COC(=O)C1=C(C)N(c2ccc(Br)cc2)C(=O)/C1=C\c1ccco1`, the inhibition is 4.92%.

With `CCOc1ccc(-n2cnnn2)cc1S(=O)(=O)N1CCC(C)CC1C` (stereo not drawn), the inhibition is -0.48%.

For the compound `CC(=O)Nc1ccc(NC(=O)[C@@H](NC(=O)c2cccc(C)c2)C(C)C)cc1`, the inhibition was 1.63%.

With `COC(=O)c1ccc2c(c1)S(=O)(=O)NC2C` (stereo not drawn), the inhibition is -0.32%.

In the case of `CNc1nc(Nc2ccc(C)c(Cl)c2)nc(N)c1[N+](=O)[O-]`, the inhibition is 13.4% (active).

On to `CC(=O)c1c(C)oc2ccc(NS(=O)(=O)c3ccc(C(=O)O)cc3)cc12`, for which the inhibition is 2.43%.

Take `CCOC(=O)N1CCN(C(=O)c2ccccc2N(Cc2ccccc2)S(=O)(=O)c2ccc(OC)cc2)CC1`: the inhibition is -1.48%.

For the compound `COc1cccc(NC(=O)CCNS(=O)(=O)c2ccc3c(c2)oc(=O)n3C)c1`, the inhibition is 3.31%.

For `COc1ccccc1NC(=S)N1CCC(NC(=O)C23CC4CC(CC(C4)C2)C3)CC1`, the inhibition was -2.86%.

For the compound `COc1cccc2c1CCC(NC(C)=O)C2=O` (stereo not drawn), the inhibition is 0.33%.

For `COCCCn1c(SCC(=O)Nc2oc(C)c3c(C)n[nH]c(=O)c23)nc2sc3c(c2c1=O)CCC3`, the inhibition was -6.64%.

As for `Nc1nonc1-n1nnc(C(=O)N/N=C/C2CCCCC2)c1-c1ccccc1`, the inhibition was 2.56%.

For the compound `COc1ccc([N+](=O)[O-])cc1N(CC(=O)Nc1ccccc1C(=O)N1CCOCC1)S(C)(=O)=O`, the inhibition was -1.27%.

For `CCOC(=O)[C@H]1[C@H]2COc3ccc(Cl)cc3[C@@H]2N2C(=O)c3cc(C)ccc3NC(=O)[C@@]12C`, the inhibition is -1.49%.

For the compound `CC(C#N)OC(=O)c1cccnc1SCC(=O)Nc1ccc2c(c1)OCO2` (stereo not drawn), the inhibition was -2.63%.

Consider `CC(=O)Nc1ccc(-c2csc(NC=C3C(=O)OC(C)(C)OC3=O)n2)cc1`, for which the inhibition was 0.47%.

For `CC1(C)Cc2c(sc(NC(=O)C(=O)N3CCOCC3)c2C#N)CO1`, the inhibition is -1.21%.

Regarding `COCC(=O)N(C)[C@H]1C[C@H]2c3cc(Oc4ccccc4C)ccc3CCN2C(=O)[C@H]1[C@H](C)O`, the inhibition is 1.02%.

Take `O=C(Nc1ccc(N2CCN(C(=O)c3ccccc3)CC2)c(Cl)c1)c1ncn[nH]1`: the inhibition is -4.97%.

Take `Cc1cccc(NC(=S)N2CCCC(c3nc4ccccc4[nH]3)C2)c1` (stereo not drawn): the inhibition is -6.41%.

Regarding `COc1c(O)cc2oc(-c3ccc(O)c(O)c3)cc(=O)c2c1O`, the inhibition is 29.5% (active).

With `CC(C)C[C@@H](CO)N1CCN(Cc2ccc(O)cc2)CCC1=O`, the inhibition was -1.07%.

Regarding `COc1cc(NC(=O)CCS(=O)(=O)c2ccc3c(c2)oc(=O)n3C)cc(OC)c1`, the inhibition is 12.5% (active).

In the case of `COc1ccc(N2C(=O)CC(SC(C)C)C2=O)cc1` (stereo not drawn), the inhibition was -3.91%.

`COC(=O)CN1C(=O)[C@H]2[C@@H](/C=C/c3ccccc3)N3C(=O)CN(CC4CC4)C(=O)[C@@]3(Cc3ccccc3)[C@H]2C1=O`: the inhibition was -1.86%.

For the compound `COC(=O)C1=C(C)N(Cc2cccc(C(F)(F)F)c2)C(=NCc2cccc(C(F)(F)F)c2)NC1c1ccccc1C(F)(F)F` (stereo not drawn), the inhibition was 17.6% (active).

Regarding `COc1ccc(N2CCC(CNC(=S)Nc3c(C)cccc3C)C2)cc1` (stereo not drawn), the inhibition is -3.26%.
